Most compounds without a hit are left out; they make up all but 21% or so of the library.
Shiga inhibitor = A qHTS for Small Molecule Inhibitors of Shiga Toxin; Vero cells, Shiga toxin protein synthesis inhibition reporter; inhibition, % at 38.7 µM; actives 9.2% (n = 290,000); AID 2315, 2010; in the data active = inhibition mostly above about 28%, no sharp cut-off; inactive = mostly below about 43%; also: 0% is about no effect
Pf growth 96h = Primary qHTS for delayed death inhibitors of the malarial parasite plastid, 96 hour incubation; P. falciparum luciferase reporter growth, 96 h; Potency, µM (series often up to 28.7 µM), for inactives: at the highest dose activity change, negative = inhibition, actives largely listed as inhibitors; actives 6.9% (n = 320,000); AID 504834, 2011; also: potency is read from the fitted curve at half-maximal effect; % is scaled to controls: 0 for no effect and ±100 for the full control effect
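Infected RBCs, 2% Hct / 0.05% parasitemia final; luciferase-reporter P. falciparum; cpd 96 h, 37 C, 5% CO2; luciferase detection reagent; luminescence.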
Pf growth 48h = Primary qHTS for delayed death inhibitors of the malarial parasite plastid, 48 hour incubation; AID 504832, 2011; P. falciparum luciferase growth in erythrocytes, 48 h; actives 5.9% (n = 310,000); Potency, µM (top dose mostly 28.7 µM), for the others: top-dose activity change, negative = inhibition, usual class: inhibitors; also: potency is read from the fitted curve at half-maximal effect; % is scaled to controls: 0 for no effect and ±100 for the full control effect
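Luciferase-expressing parasites in RBCs, 2% Hct / 0.1% parasitemia final; RPMI 1640 + 0.5% Albumax; 37 C, 5% CO2, one generation; luminescence read-out, lower signal = inhibition.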
CHX counter = Cycloheximide Counterscreen for Small Molecule Inhibitors of Shiga Toxin. cell reporter, cycloheximide protein synthesis inhibition counterscreen. max response, %. actives 12% (n = 300,000); in the data active = max response mostly above about 13%, no sharp cut-off; inactive = mostly below about 14%; also: read at 38.3 µM for the half of the compounds with a filed dose; 0% is about no effect
Numbers without * were called inactive; i = inactive; u = inconclusive; x = not tested or not shown; ! = a repeat was not active; [ ] = another dose, or the depositor's remark. Unless noted, calls follow the shape of the dose curve; as a rule, active = well fitted inhibition curve with a large enough effect; inconclusive = small, poorly fitted or top-dose-only effect, or another doubt; inactive = no such curve, though single readings can be large or run the other way.

SMILES	Shiga inhibitor	Pf growth 96h	Pf growth 48h	CHX counter
COc1cccc(OCC(=O)O/N=C(\N)c2ccc(OC)c(OC)c2)c1	1	6.6µM*	15%	9
Cc1ccc(-n2cc(CN3CCN(c4ccccn4)CC3)c(-c3ccc(F)cc3)n2)cc1	33	-12%	9.3µM*	4
COCCN(C(=O)CCc1nnc(Cc2c[nH]c3ccccc23)o1)C(C)C	11	u	2%	3
Cc1ccc(NC(=O)c2cccs2)cc1	81	66%	x	53*
COc1ccc(C2C(C(=O)c3cccs3)=C(O)C(=O)N2CCN2CCOCC2)c(OC)c1 (configuration not stated)	-7	9%	16%	7
COc1ccc(C(=O)Nn2c(SCc3cccc([N+](=O)[O-])c3)nc3ccccc3c2=O)cc1	114*	u	217%	61*
COc1cc(C#N)ccc1OC(=O)C1CCN(C(=O)c2ccc(F)cc2)CC1	x	12%	4%	x
COc1ccccc1CCC(=O)OCC(=O)Nc1ccc(C)c(S(=O)(=O)N2CCCCC2)c1	x	u	-11%	x
COc1ccc(C(=O)c2ccc([N+](=O)[O-])cc2)cc1S(=O)(=O)N1CCC(C(=O)O)CC1	-12	25%	8%	1
CCCCC1=CC2=CC(=O)C(C)(OC(=O)CC)C(=O)C2=CN1Cc1ccc2c(c1)OCO2 (configuration not stated)	-3	u	u	-4
O=C(CN1CCOCC1)NCc1ccccc1	-12	u	9%	-2
O=C(O)/C(=C\c1ccc(-c2ccccc2[N+](=O)[O-])o1)c1ccccc1	28*	0%	1%	11
O=C(CCc1c[nH]c2ccccc12)OCC(=O)N1CCN(S(=O)(=O)c2ccccc2)CC1	x	3%	4%	x
O=S(=O)(Nc1nc2ccccc2nc1NCC1CCCO1)c1ccccc1 (configuration not stated)	25	15%	-3%	5
O=C(O)c1ccc(NCc2nc3ccccc3n2CCOc2ccccc2Cl)cc1	-4	-5%	u	-2
CCN(c1ccccc1)S(=O)(=O)c1ccc(OC)c(NC(=O)Cc2ccc(F)cc2)c1	x	10µM*	u	x
O=C(/C=C/Nc1ccc(F)cc1)c1ccc(Br)cc1	116*	3%	i	30*
Cc1ccc(C)c(NC2=C(Cl)C(=O)OC2OC(C)C)c1 (configuration not stated)	-6	-5%	-2%	9
CC(C)C[C@H](NC(=O)C1CC(=O)N(c2ccc3c(c2)OCCO3)C1)C(=O)N1CCCCC1 (some centres not stated)	-5	-17%	u	1
CC(C)(C)c1ccc(OCCn2ccccc2=O)cc1	93*	171%	-11%	37*
CC(=O)Nc1nc(C2COc3ccccc3O2)cs1 (configuration not stated)	50*	239%	184%	32*
CC(=O)Nc1ccccc1C(=O)C(=O)Nc1cccc(Br)c1	100*	u	26%	37*
COc1ccccc1C(=O)N/N=C(\C)CC(=O)Nc1ccc(Cl)cn1	50*	20%	9%	37*
CC(C)c1ccc(S(=O)(=O)/N=C2/C=C(Sc3ncn[nH]3)C(=O)c3ccccc32)cc1	78*	u	1.3µM*	36*
CC(Cl)c1cc(-c2ncc(C(F)(F)F)cc2Cl)no1 (configuration not stated)	84*	25%	-18%	23*
SMILES	Shiga inhibitor	Pf growth 96h	Pf growth 48h	CHX counter
Nc1scc2c(C(=O)N/N=C/c3ccc(Cl)cc3)nn(-c3ccccc3)c(=O)c12	-6	5.2µM*	u	-2
CCOc1ccc(N2CC(C(=O)Nc3cccnc3)CC2=O)cc1 (configuration not stated)	-10	12µM*	-21%	-2
NC(N)=Nc1nc(-c2ccccc2)c2cc(F)ccc2n1	43	3%	u	5
Clc1ccc(-c2nnc(COc3ncnc4sccc34)o2)cc1	34*	77%	13%	34*
Cc1ccc(/C=N/NC(=O)COc2ccc(Cl)c(C)c2)o1	-4	54%	-1%	-4
CCOc1ccc(N(CC(=O)N2CCN(c3ccccc3OC)CC2)S(=O)(=O)c2ccc(F)cc2)cc1	2	0.93µM*	u	2
Cc1ccc2nc(-c3ccc(NC(=O)COC(=O)c4ccco4)cc3)sc2c1	80*	i	246%	46*
O=C(Nc1ccc(Cl)c(Cl)c1)N(Cc1cccnc1)Cc1ccco1	-23	4%	-6%	-4
O=C(N/N=C1/SCC(=O)N1Cc1ccco1)c1ccccc1F	17	56%	40%	-7
CC(C)OP(=O)(OC(C)C)/C(C=O)=N\Nc1ccc([N+](=O)[O-])cc1	26	u	u	-3
CC[n+]1ccc(/C=C/c2ccc(N(C)C)cc2)c2ccccc21	-24	10%	0.59µM*	-5
CCc1ccccc1NC(=O)N1CCc2ccccc21	53*	-2%	21%	16*
C=CCOc1ccc(CNc2nccs2)cc1	55*	u	78%	22*
CCC1(c2ccccc2)CCC(=O)NC1=O (configuration not stated)	-6	u	19µM*	-3
CCC(C)c1ccc(O)c(NC(=O)c2ncn[nH]2)c1 (configuration not stated)	13	3.3µM*	10%	-2
CN(Cc1ccc2ccccc2c1)C(=O)c1ccc(C(F)(F)F)cc1	28	10%	18%	-4
Cc1nc2c(Cl)cccc2[nH]1	-11	x	-4%	0
CCOC(=O)N1CCN(C(=O)c2ccc3nc4ccc(Cl)cc4c(=O)n3c2)CC1	-4	u	5%	-1
Cc1nc2c(C(=O)N3CCOCC3)cnn2c(C)c1Cc1cccc(Cl)c1	-7	7.4µM*	u	-3
O=C(/C=C/c1ccccc1)NC(=S)Nc1ccc(N2CCOCC2)cc1	10	-15%	5%	-2
O=C(CN1C(=O)NC2(CCc3ccccc32)C1=O)NCCc1ccccc1 (configuration not stated)	x	-9%	-4%	x
CC(C)n1c(/N=C/c2c[nH]c3ccccc23)nc2ccccc21	45	-6%	-29%	20*
COC(=O)c1sccc1-c1ccc(C(=O)Nc2cccc(Cl)c2)o1	51*	61%	48%	15
COc1cccc(N2CCN(C(=O)c3cccc(NC4=NC5CS(=O)(=O)CC5S4)c3)CC2)c1 (configuration not stated)	1	-8%	14%	-2
